Experimental findings from PubChem BioAssay (NCATS) are described below.

Test [1] concerns the target Androgen receptor (Homo sapiens) (UniProt P10275). Briefly: qHTS assay for small molecule agonists of androgen receptor signaling (AID 588515; active = well fitted curve in the direction sought with a large enough effect in the signal ratio, with a control signal flat; inconclusive = small, poorly fitted or top-dose-only effect, or effect the other way, or a change in a side signal; inactive = no such curve, though single readings can be large or run the other way; the % refers to the signal ratio; note: % is set by controls: 0 for no effect and ±100 for the full control effect). The settings on record: AR-UAS-bla HEK293, beta-lactamase ratio, agonist 16 h; stronger effect = higher value. Summed up:
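EC50 and efficacy came from Hill fits of titrations (up to 92 uM) normalized to 30 nM R1881 as 100% and DMSO as 0%. Compound exposure was 16 h at 37 C on AR-UAS-bla HEK293 cells, with a 405/460/530 nm CCF4 fluorescence read.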

For test [2] the target is unchanged. Briefly: qHTS assay for small molecule antagonists of androgen receptor signaling (AID 588516; active = well fitted curve in the direction sought with a large enough effect in the signal ratio, with a control signal flat, not every such curve was filed as active; inconclusive = small, poorly fitted or top-dose-only effect, or effect the other way, or a change in a side signal; inactive = no such curve, though single readings can be large or run the other way; the % refers to the signal ratio; note: % is set by controls: 0 for no effect and ±100 for the full control effect). Summed up: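 Antagonist mode: inhibition of R1881-stimulated (10 nM final) bla reporter in GeneBLAzer AR HEK 293 cells, 16 h at 37C, compounds titrated. IC50 and efficacy from Hill-equation fits of 405/460–530 nm FRET ratios.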
For orientation: Quantitative high-throughput screening tests each substance at several concentrations.

Test [3] addresses Bile acid receptor (Homo sapiens) (UniProt Q96RI1). Briefly: qHTS assay for small molecule antagonists of farnesoid X receptor signaling (AID 588526). Note: potency is the fitted concentration of half-maximal effect. The essentials: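 Antagonist mode: titrated compounds tested against chenodeoxycholic acid stimulation (normalized to 50 uM CDCA and DMSO) in GeneBLAzer HEK293T cells for 16 h. Beta-lactamase read by CCF4 fluorescence; IC50 from Hill fits.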

Test [4] shares this target. Briefly: qHTS assay for small molecule agonists of farnesoid X receptor signaling (AID 588527).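 Note: series mostly up to about 77 µM; 0% = vehicle basal and 100% = reference agonist.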 The settings on record: HEK293T FXR-UAS-bla, beta-lactamase ratio, 16 h; activation: stronger effect = higher value. The essentials: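 FXR-UAS-bla HEK293T cells (10% dialyzed FBS) preincubated 5-7 h at 37 C, then compounds at up to 92 uM for 16 h at 37 C. CCF4 beta-lactamase read-out after 2 h RT. Normalized to chenodeoxycholic acid (100 uM) and DMSO; Hill fit gave EC50 and efficacy.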

Test [5] addresses Glucocorticoid receptor (Homo sapiens) (UniProt P04150). In words: qHTS assay for small molecule agonists of glucocorticoid receptor signaling (AID 588532; active = well fitted curve in the direction sought with a large enough effect in the signal ratio, with a control signal flat; inconclusive = small, poorly fitted or top-dose-only effect, or a change in a side signal; inactive = no such curve, though single readings can be large or run the other way; the % refers to the signal ratio;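 note: 100% = dexamethasone at 0.1 µM and 0% = DMSO only wells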). The settings on record: HeLa MMTV-bla, beta-lactamase ratio, agonist, 18 h; activation: stronger effect = higher value, percent of dexamethasone control, DMSO zero. Summed up: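 Cells were plated and rested 3-5 h at 37 C, compounds were added in titration and incubated 18 h, then CCF4 substrate was loaded for 2 h at RT before reading blue/green fluorescence. EC50 came from Hill-equation fitting.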

Test [6] addresses Peroxisome proliferator-activated receptor gamma (Homo sapiens) (UniProt P37231). In words: qHTS assay for small molecule agonists of peroxisome proliferator-activated receptor gamma signaling (AID 588536; active = well fitted curve in the direction sought with a large enough effect in the signal ratio, with a control signal flat, not every such curve was filed as active; inconclusive = small, poorly fitted or top-dose-only effect, or effect the other way, or a change in a side signal; inactive = no such curve, though single readings can be large or run the other way; the % refers to the signal ratio; note: potency is the fitted concentration of half-maximal effect;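 for activation: 0% = DMSO basal wells and 100% = rosiglitazone at 2 µM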). Summed up:
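GeneBLAzer PPAR-gamma-UAS-bla HEK293 cells in 1% charcoal/dextran-treated FBS medium were treated 16 h at 37 C with compounds. Beta-lactamase activity was read by CCF4 ratio (460/530 nm). Response was normalized to 2 uM rosiglitazone (100%) and DMSO, then Hill-fitted for EC50 and efficacy.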

Test [7] shares this target. In words: qHTS assay for small molecule antagonists of peroxisome proliferator-activated receptor gamma signaling (AID 588537; active = well fitted inhibition curve with a large enough effect in the signal ratio, with a control signal flat, not every such curve was filed as active; inconclusive = small, poorly fitted or top-dose-only effect, or effect the other way, or a change in a side signal; the % refers to the signal ratio;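 note: reporter cells co-stimulated with 50 nM rosiglitazone agonist during compound treatment; % of control where 0% means no effect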). Summed up:
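Step one: plate 3000 HEK293 UAS-bla cells per well in medium with 1% stripped serum and hold 6-6.5 h at 37 C. Step two: add compound and 50 nM agonist for 16 h. Step three: CCF4 loading, fluorescence read.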

Test [8] concerns the target Vitamin D3 receptor (Homo sapiens) (UniProt P11473). Briefly: qHTS assay for small molecule agonists of vitamin D receptor signaling (AID 588543).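 Note: 0% = DMSO basal and 100% = reference agonist control.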 The essentials: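 Agonist-mode beta-lactamase reporter: HEK293T VDR-UAS-bla cells in charcoal-stripped 2% FBS, compound series 16 h 37 C, CCF4 2 h RT. EC50 from Hill fit, scaled against DMSO and 50 nM calcitriol control.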

Test [9] is described as follows: qHTS assay for small molecule agonists of the antioxidant response element (ARE) signaling pathway (AID 651741; active = well fitted activation curve with a large enough effect in the signal ratio; inconclusive = small, poorly fitted or top-dose-only effect, or effect the other way, or a change in a side signal; the % refers to the signal ratio; note: potency is the fitted concentration of half-maximal effect; for activation: % of control where 0% means no effect). Summed up: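 HepG2 ARE-bla cells plated at 2,000 cells/well and incubated 5 h at 37 C/5% CO2 received 23 nL compound in DMSO. After 16 h at 37 C, LiveBLAzer B/G FRET substrate was applied for 2 h at room temperature and fluorescence read.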
Test [10] in a line: qHTS assay for small molecule activators of the human pregnane X receptor (PXR) signaling pathway (AID 720659; call rule not given here; note: 0% is about no effect).
Test [11] deals with Estrogen receptor (Homo sapiens) (UniProt P03372). Briefly: qHTS assay for small molecule antagonists of estrogen receptor alpha signaling (AID 588513; active = well fitted curve in the direction sought with a large enough effect in the signal ratio, with a control signal flat, not every such curve was filed as active; inconclusive = small, poorly fitted or top-dose-only effect, or effect the other way, or a change in a side signal; inactive = no such curve, though single readings can be large or run the other way; the % refers to the signal ratio; note: potency is the fitted concentration of half-maximal effect). The essentials:
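Antagonist mode: inhibition of 0.5 nM 17-beta-estradiol-driven beta-lactamase reporter in HEK 293 ER-alpha-UAS-bla cells, 18 h at 37C, CCF4 readout after 2 h at RT. Normalised to estradiol and DMSO; titration fitted to Hill.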

Test [12] in a line: qHTS assay for small molecule agonists of retinoid X receptor alpha signaling (AID 588544). The settings on record: HEK293T RXRa-UAS-bla, beta-lactamase reporter, 18 h; 530 nm emission.
Test [13] can be described thus: qHTS assay for small molecule antagonists of the retinoid-related orphan receptor gamma (ROR-gamma) signaling pathway - cell viability counter screen (AID 720652; active = well fitted cell-killing curve with a large enough effect in the repeat runs; inconclusive = weak or mixed curves, or effect the other way;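 note: potency is the fitted concentration of half-maximal effect; compound exposure lasted 16 hr before ATP read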). Summed up: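 Counter screen in CHO cells carrying TET-inducible ROR-gamma and an ROR response element-luciferase reporter; cells plated 5 hr, compound pinned, doxycycline added, then 16 hr at 37 C. Viability read as intracellular ATP by CellTiter-Glo luminescence.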

Active and inactive are the calls of the source. Unless noted, calls come from the whole dose curve.

Chain of Peroxisome proliferator-activated receptor gamma (Homo sapiens) (P37231 whole entry, looked up): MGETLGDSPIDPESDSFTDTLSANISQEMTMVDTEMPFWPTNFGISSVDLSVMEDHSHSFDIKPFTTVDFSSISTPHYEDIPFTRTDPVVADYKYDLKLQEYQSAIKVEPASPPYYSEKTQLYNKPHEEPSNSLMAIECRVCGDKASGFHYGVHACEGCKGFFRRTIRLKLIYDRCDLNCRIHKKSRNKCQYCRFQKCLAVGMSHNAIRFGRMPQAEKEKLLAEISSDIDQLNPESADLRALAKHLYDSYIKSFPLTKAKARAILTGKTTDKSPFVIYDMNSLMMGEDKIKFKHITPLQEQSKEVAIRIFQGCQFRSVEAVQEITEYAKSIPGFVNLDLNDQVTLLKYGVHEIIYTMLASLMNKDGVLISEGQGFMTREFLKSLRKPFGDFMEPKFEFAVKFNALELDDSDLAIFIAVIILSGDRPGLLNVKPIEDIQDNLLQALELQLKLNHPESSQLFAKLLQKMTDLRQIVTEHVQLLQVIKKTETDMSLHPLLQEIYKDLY
Chain of Glucocorticoid receptor (Homo sapiens) (P04150 whole entry, looked up): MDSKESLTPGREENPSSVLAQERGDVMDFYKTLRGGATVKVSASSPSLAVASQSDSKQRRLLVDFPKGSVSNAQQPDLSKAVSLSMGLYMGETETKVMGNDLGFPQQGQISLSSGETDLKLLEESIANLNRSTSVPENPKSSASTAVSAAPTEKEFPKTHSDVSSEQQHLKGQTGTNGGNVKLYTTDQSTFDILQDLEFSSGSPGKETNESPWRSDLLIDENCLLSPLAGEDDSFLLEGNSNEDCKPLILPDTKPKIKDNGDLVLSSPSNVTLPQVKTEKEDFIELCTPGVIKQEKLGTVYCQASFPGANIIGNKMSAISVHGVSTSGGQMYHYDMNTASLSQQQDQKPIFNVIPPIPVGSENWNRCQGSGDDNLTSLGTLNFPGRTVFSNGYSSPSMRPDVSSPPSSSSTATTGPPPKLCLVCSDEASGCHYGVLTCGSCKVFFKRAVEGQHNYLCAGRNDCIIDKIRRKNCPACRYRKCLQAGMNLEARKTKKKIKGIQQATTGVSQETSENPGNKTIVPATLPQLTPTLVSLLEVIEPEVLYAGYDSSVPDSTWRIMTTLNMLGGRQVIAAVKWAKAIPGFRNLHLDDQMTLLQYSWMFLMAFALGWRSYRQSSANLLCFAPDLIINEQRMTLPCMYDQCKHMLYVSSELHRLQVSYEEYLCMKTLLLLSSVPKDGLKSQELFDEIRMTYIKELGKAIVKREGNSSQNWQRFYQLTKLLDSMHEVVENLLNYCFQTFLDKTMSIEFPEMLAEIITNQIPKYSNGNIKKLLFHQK
Chain of Bile acid receptor (Homo sapiens) (Q96RI1 whole entry, looked up): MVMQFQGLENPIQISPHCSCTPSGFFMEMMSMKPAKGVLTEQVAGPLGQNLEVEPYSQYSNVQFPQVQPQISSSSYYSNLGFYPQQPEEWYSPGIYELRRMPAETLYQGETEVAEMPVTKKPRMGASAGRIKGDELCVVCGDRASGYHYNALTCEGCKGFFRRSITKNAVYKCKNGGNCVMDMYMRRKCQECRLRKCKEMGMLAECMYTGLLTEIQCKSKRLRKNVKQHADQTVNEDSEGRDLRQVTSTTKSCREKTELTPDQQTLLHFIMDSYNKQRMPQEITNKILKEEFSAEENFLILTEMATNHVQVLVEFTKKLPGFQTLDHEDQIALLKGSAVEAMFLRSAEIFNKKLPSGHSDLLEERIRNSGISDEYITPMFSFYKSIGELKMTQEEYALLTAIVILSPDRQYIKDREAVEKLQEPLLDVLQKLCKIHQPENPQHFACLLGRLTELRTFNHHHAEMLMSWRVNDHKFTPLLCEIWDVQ
Chain of Vitamin D3 receptor (Homo sapiens) (P11473 whole entry, looked up): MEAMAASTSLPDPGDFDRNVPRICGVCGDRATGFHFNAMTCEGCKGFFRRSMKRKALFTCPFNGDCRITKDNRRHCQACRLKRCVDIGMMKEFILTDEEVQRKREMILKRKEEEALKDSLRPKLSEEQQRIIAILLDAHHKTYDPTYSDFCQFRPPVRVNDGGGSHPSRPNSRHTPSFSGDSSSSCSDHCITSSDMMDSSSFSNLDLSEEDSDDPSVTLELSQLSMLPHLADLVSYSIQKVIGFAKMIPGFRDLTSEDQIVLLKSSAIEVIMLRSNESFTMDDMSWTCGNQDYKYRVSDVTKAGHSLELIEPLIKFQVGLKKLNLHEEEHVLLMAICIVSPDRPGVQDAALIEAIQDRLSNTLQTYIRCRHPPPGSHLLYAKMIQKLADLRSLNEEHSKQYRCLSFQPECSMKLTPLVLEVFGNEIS
Chain of Androgen receptor (Homo sapiens) (P10275 whole entry, looked up): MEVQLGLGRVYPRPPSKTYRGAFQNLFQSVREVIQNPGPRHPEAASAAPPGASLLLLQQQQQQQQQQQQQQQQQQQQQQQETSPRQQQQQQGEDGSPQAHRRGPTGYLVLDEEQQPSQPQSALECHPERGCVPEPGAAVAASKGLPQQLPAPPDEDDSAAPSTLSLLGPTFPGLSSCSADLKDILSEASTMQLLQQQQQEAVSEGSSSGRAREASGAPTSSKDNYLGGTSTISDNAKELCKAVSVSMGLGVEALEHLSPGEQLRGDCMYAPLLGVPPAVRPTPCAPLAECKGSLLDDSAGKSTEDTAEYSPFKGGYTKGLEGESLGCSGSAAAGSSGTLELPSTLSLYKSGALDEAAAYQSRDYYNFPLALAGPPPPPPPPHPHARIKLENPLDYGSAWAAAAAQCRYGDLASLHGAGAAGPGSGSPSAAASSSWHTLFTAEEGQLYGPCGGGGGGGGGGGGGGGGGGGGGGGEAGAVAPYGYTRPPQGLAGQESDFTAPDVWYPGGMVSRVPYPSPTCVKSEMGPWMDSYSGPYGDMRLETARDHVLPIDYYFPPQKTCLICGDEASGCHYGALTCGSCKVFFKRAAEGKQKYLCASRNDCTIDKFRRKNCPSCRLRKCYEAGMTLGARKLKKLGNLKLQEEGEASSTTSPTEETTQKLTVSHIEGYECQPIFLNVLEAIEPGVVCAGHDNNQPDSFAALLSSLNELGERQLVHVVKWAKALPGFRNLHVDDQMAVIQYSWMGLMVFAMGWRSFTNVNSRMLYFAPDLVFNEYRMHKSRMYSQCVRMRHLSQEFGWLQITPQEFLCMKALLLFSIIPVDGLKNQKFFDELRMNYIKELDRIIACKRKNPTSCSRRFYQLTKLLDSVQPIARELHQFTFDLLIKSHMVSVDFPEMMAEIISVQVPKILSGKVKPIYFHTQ
Chain of Estrogen receptor (Homo sapiens) (P03372 whole entry, looked up): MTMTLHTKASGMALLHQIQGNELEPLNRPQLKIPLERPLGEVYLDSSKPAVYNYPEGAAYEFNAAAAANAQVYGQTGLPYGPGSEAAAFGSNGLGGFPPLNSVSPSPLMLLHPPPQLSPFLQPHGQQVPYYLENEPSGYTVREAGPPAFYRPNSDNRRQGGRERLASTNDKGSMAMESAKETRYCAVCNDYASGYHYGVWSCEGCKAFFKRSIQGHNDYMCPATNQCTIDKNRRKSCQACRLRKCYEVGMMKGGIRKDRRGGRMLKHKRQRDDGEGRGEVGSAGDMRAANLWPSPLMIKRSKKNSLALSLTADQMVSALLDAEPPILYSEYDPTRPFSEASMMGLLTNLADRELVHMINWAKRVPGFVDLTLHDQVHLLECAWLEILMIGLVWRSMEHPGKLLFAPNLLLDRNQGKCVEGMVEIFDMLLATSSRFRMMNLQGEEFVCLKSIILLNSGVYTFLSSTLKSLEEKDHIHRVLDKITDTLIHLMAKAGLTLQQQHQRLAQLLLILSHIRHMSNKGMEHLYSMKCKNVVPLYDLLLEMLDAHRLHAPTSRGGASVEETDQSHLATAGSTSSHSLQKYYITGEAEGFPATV

With `COc1ccc(-c2ccccc2)cc1NNC(=O)OC(C)C`, the activation is -16.7% (inactive) in [1], 1.06% (inactive) in test [4] and -5.42% (inactive) in [5]. The Potency result in [2], in test [3], in test [6] and in test [7] was “inactive” each time. Also, the compound was classed as inactive in test [8] and in test [10]. Besides, in test [9], the Potency is 54.5 µM (active).

As to `O=Cc1cccc(Oc2ccccc2)c1`, the Potency result in test [11], in [7] and in test [9] was “inactive” in each case. For the same compound, the compound was classed as inactive in test [8] and in [10]. The max response in [12] was determined as 6.44%.

For the compound `CC(C)(C)C(O)C(Oc1ccc(-c2ccccc2)cc1)n1cncn1` (stereo unspecified), the activation is -4.84% (inactive) in test [1] and 2.98% (inactive) in test [4]. Moreover, the Potency result in test [3] and in [6] was “inactive” in each case. For the same compound, the Potency in test [9] was 68.6 µM (active).

With `COP(=O)(OC)SCn1c(=O)oc2cc(Cl)cnc21`, the activation in test [1] was 7.35% (inactive). The Potency entry in test [2] is “inactive”. In [10], the outcome was inactive.

Regarding `CS/C(C)=N/OC(=O)N(C)SN(C)C(=O)O/N=C(\C)SC`, the activation is -1.29% (inactive) in test [1], 3.69% (inactive) in [4] and 10.5% (inactive) in test [5]. Moreover, the Potency entry in [2], in [3], in test [6] and in test [9] was “inactive” in each case. The compound was called inactive in test [10].

As to `CCNc1nc(Cl)nc(NC(C)(C)C)n1`, the activation is -15.6% (inactive) in [1] and 0.616% (inactive) in [4]. Also, the Potency result in test [2], in [3], in [7] and in [9] was “inactive” each time.

As for `Cc1[nH]c(=O)n(C(C)(C)C)c(=O)c1Cl`, the figures for the activation in test [1] and in test [4] were 0.796% (inactive) and 0.517% (inactive), respectively. In addition, the Potency result in test [2], in test [3], in [6] and in [7] was “inactive” throughout. Besides, the max response in test [12] was -0.982%. Further, the result in test [10] was inactive.

For the compound `O=[N+]([O-])c1ccc(Cl)c([N+](=O)[O-])c1`, the activation was -0.974% (inactive) in test [1], 16.6% (inactive) in test [4] and 0.437% (inactive) in test [5]. For the same compound, the Potency in test [3] is 35.5 µM (active). Further, in test [7], the Potency result is “inactive”.

Turning to `CC(C)(C)OOC(C)(C)c1ccc(C(C)(C)OOC(C)(C)C)cc1`, the activation in test [1] was 4.74% (inactive); in test [4], 3.45% (inactive); in [5], -6.76% (inactive). The Potency result in test [2], in test [3], in test [7] and in test [9] was “inactive” in each case. The max response in [12] was -9.77%.

Turning to `O=C(O)C(F)(F)C(F)(F)C(F)(F)C(F)(F)C(F)(F)F`, the Potency entry in test [11], in test [6] and in test [7] was “inactive” in each case. Also, the compound was called inactive in test [8]. Moreover, the max response in [12] came to 6.49%.

Consider `Nc1cnn(-c2ccccc2)c(=O)c1Cl`, for which the Potency entry in [11], in [6] and in test [7] was “inactive” throughout. Moreover, the outcome in test [8] and in [10] was inactive.

With `C=C1CC[C@H](O)C/C1=C/C=C1\CCC[C@]2(C)[C@@H]([C@H](C)CCCC(C)C)CC[C@@H]12`, the Potency in [11] is 15.8 µM [inconclusive] (active); in test [9] it was 23.7 µM (active); in test [13] it was 66.8 µM (active).

Regarding `CCOP(=O)(OCC)OC(Cl)C(Cl)(Cl)Cl` (stereo unspecified), the activation was -3.01% (inactive) in test [1], 4.93% (inactive) in test [4] and -1.92% (inactive) in test [5]. For the same compound, the Potency entry in [3] was “inactive”. For the same compound, the compound was called inactive in [8] and in [10]. Besides, the max response in test [12] was -5.65%.

In the case of `C#CCN1C(=O)COc2cc(F)c(N3C(=O)C4=C(CCCC4)C3=O)cc21`, the values for the activation in test [1] and in test [5] were 8.69% (inactive) and -6.94% (inactive), respectively. For the same compound, the Potency entry in [2] and in [6] was “inactive” in each case. Further, the compound was classed as inactive in test [8] and in test [10]. Besides, in test [12], the max response is -8.78%.

Consider `CCOP(=O)(OCC)SCS(=O)(=O)C(C)(C)C`, for which the activation is 11.8% (inactive) in [1], -5.69% (inactive) in test [4] and -1.34% (inactive) in test [5]. The Potency result in test [3], in [6] and in test [7] was “inactive” in each case. Besides, the outcome in test [8] and in [10] was inactive. In addition, the max response in test [12] worked out at 4.6%.

`COP(=O)(OC)OC(Br)C(Cl)(Cl)Br` (stereo unspecified): in test [1], the activation was 4.22% (inactive). The Potency entry in test [3] and in test [7] was “inactive” each time. Besides, the Potency was 22.4 µM (active) in [6] and 24.3 µM (active) in [9]. Further, the result in test [8] was inactive.

`O=C(Nc1ccccc1)Nc1ccnc(Cl)c1`: the activation is 10.1% (inactive) in test [1], -3.44% (inactive) in test [4] and -0.972% (inactive) in test [5]. For the same compound, the Potency result in [2], in test [3], in test [6] and in [7] was “inactive” throughout. Also, the outcome in test [8] was inactive.

Consider `[Ga]#[As]`, for which the activation was 2.63% (inactive) in [1] and 4.24% (inactive) in [5]. Moreover, the Potency entry in test [2], in [3], in test [6] and in [7] was “inactive” throughout. In addition, in [12], the max response is -5.43%. Further, the compound was called inactive in [10].

Take `CCCCC(O)(Cn1cncn1)c1ccc(Cl)cc1Cl` (stereo unspecified): the activation in test [1] was -10.4% (inactive); in [4] it was -2.88% (inactive). Moreover, in [3], the Potency entry was “inactive”. The compound was called inactive in test [8].

As for `CC1=C(C(=O)Nc2ccccc2)S(=O)(=O)CCO1`, the values for the activation in test [4] and in test [5] were -2.72% (inactive) and -17.4% (inactive), respectively. In addition, the Potency entry in [6] is “inactive”. In addition, in test [9], the Potency was 8.63 µM (active). Further, in test [10], the call was inactive.

As to `CC(C)=CC1[C@H](C(=O)OCc2cccc(Oc3ccccc3)c2)C1(C)C` (stereo partly specified), the Potency result in [3] was “inactive”. The activation in test [4] was -3.66% (inactive). Moreover, the compound was called inactive in [8]. The max response in test [12] was -6.27%.

Take `CC(C)Oc1cc(-n2nc(C(C)(C)C)oc2=O)c(Cl)cc1Cl`: the figures for the activation in [1], in test [4] and in test [5] were -15% (inactive), 1.08% (inactive) and 12% (inactive), respectively. In addition, in [8], the compound was called inactive. Further, the Potency in test [9] was 61.1 µM (active).

Turning to `CNC(=O)O/N=C/C(C)(C)S(C)(=O)=O`, the activation in [1] was 1.32% (inactive); in test [5] it was 9.32% (inactive). Besides, in [6], the Potency entry was “inactive”. The max response in test [12] is -16.6%. In addition, the compound was called inactive in test [10].

As for `CC1(C)CCC(Cc2ccc(Cl)cc2)C1(O)Cn1cncn1` (stereo unspecified), in [4], the activation is 4.35% (inactive). Further, in test [7], the Potency result was “inactive”. Besides, in [8], the compound was called inactive. Besides, in test [12], the max response was 16.6%.

For `Cc1cccc2sc3nncn3c12`, the Potency entry in [3] and in test [6] was “inactive” each time. For the same compound, the activation in [4] was -0.105% (inactive). Further, the max response in [12] was determined as 0.611%. Also, the Potency in test [9] is 2.73 µM (active).

For the compound `COc1cc(OC)nc(NC(=O)NS(=O)(=O)c2ncccc2OCC(F)(F)F)n1`, the Potency result in [3] and in test [7] was “inactive” each time. For the same compound, the activation in [4] is 0.378% (inactive); in test [5] it was 3.36% (inactive). In addition, in [8], the outcome was inactive.

Take `CNC(=O)Oc1cccc(N=CN(C)C)c1`: the Potency entry in [3], in test [6] and in [7] was “inactive” in each case. Besides, in [4], the activation was -2.76% (inactive). Also, the result in test [8] and in [10] was inactive. In addition, the max response in [12] stood at 1.64%.
